6 molecules from ChEMBL document CHEMBL1961873, “Compounds: GSK PKIS; Assays: Nanosyn kinase panel” (2012) can be followed below.

Each structure is given as a SMILES string.

What is called inhibition is the relative decrease from the control value, in per cent.

Experiment [1] concerns the target Dual specificity protein kinase CLK3 (Homo sapiens) (UniProt P49761). The following applies: at 1 µM.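 Further: each value is the mean inhibition of CLK3.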
Experiment [2] has as its target Dual specificity tyrosine-phosphorylation-regulated kinase 1A (Homo sapiens) (UniProt Q13627). The following applies: at 0.1 µM.
The target is the same in experiment [3]. The following applies: at 1 µM.
The target in experiment [4] is Dual specificity tyrosine-phosphorylation-regulated kinase 1B (Homo sapiens) (UniProt Q9Y463). As to conditions: at 0.1 µM.
For experiment [5] the target is unchanged. The following applies: at 1 µM.
For experiment [6], the target named is T1, Dual specificity tyrosine-phosphorylation-regulated kinase 2 (Homo sapiens) (UniProt Q92630).
T1 sequence (whole entry): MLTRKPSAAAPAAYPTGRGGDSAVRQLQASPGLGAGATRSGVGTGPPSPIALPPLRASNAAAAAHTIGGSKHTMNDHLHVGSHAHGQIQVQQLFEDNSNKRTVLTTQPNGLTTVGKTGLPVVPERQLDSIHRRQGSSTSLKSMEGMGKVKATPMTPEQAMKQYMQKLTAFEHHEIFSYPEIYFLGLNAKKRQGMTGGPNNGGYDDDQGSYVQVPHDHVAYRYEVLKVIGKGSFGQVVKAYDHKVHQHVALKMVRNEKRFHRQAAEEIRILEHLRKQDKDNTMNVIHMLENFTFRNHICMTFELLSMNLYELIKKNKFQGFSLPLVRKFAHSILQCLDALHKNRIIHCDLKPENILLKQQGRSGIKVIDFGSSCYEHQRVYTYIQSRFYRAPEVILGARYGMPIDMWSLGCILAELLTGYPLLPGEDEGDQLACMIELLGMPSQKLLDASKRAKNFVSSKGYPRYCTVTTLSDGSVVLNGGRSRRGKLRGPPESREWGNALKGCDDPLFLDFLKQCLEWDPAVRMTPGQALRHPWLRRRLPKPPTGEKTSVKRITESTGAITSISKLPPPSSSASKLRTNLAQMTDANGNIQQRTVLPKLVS
The following applies: at 0.1 µM.

Experiment [7] concerns the target T1, Dual specificity tyrosine-phosphorylation-regulated kinase 2 (Homo sapiens). The following applies: at 1 µM.
For experiment [8], the target named is Glycogen synthase kinase-3 alpha (Homo sapiens) (UniProt P49840). As to conditions: at 0.1 µM.
Experiment [9] has the same target. As to conditions: at 1 µM.
The target in experiment [10] is Glycogen synthase kinase-3 beta (Homo sapiens) (UniProt P49841). As to conditions: at 0.1 µM.
Experiment [11] shares this target. The following applies: at 1 µM.
Experiment [12] concerns the target Homeodomain-interacting protein kinase 1 (Homo sapiens) (UniProt Q86Z02). As to conditions: at 0.1 µM.
The target is the same in experiment [13]. As to conditions: at 1 µM.
The target in experiment [14] is T2, Homeodomain-interacting protein kinase 4 (Homo sapiens) (UniProt Q8NE63).
T2 sequence (whole entry): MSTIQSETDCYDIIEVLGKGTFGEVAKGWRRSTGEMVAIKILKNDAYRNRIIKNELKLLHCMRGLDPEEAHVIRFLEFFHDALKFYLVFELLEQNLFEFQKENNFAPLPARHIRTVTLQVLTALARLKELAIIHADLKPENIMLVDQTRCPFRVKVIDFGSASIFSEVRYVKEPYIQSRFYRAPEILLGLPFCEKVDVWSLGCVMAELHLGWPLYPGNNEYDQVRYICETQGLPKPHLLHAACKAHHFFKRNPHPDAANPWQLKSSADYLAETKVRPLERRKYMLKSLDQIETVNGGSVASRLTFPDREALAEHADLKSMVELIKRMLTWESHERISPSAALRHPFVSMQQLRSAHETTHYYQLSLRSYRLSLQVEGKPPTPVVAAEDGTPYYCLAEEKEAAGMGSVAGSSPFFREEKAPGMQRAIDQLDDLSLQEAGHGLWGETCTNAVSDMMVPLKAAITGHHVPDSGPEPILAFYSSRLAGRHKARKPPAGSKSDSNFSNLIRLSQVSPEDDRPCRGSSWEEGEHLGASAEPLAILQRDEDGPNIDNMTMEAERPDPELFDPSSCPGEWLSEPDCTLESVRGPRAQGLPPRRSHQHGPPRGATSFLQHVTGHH
The following applies: at 0.1 µM.

Experiment [15] deals with T2, Homeodomain-interacting protein kinase 4 (Homo sapiens). As to conditions: at 1 µM.
Experiment [16] concerns the target Mitogen-activated protein kinase 9 (Homo sapiens) (UniProt P45984). The following applies: at 0.1 µM.
The target is the same in experiment [17]. The following applies: at 1 µM.
Experiment [18] deals with Mitogen-activated protein kinase 1 (Homo sapiens) (UniProt P28482). The following applies: at 0.1 µM.
Experiment [19] shares this target. The following applies: at 1 µM.
Experiment [20] addresses Mitogen-activated protein kinase 3 (Homo sapiens) (UniProt P27361). As to conditions: at 0.1 µM.

Mitogen-activated protein kinase 9 (Homo sapiens), sequence (P45984 whole entry, looked up): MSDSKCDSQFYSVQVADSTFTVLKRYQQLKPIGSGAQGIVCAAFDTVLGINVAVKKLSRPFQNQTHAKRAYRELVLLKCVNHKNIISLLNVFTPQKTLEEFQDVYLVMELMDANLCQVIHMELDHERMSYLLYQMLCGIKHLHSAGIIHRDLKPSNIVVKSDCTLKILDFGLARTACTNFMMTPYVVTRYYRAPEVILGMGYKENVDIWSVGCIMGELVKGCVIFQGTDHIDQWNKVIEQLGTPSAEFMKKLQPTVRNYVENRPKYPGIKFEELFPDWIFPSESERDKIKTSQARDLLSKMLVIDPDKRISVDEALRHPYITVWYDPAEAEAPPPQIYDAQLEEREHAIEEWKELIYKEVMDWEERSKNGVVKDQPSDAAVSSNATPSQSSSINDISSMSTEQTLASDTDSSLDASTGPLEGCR
Glycogen synthase kinase-3 alpha (Homo sapiens), sequence (P49840 2-483 limits assumed): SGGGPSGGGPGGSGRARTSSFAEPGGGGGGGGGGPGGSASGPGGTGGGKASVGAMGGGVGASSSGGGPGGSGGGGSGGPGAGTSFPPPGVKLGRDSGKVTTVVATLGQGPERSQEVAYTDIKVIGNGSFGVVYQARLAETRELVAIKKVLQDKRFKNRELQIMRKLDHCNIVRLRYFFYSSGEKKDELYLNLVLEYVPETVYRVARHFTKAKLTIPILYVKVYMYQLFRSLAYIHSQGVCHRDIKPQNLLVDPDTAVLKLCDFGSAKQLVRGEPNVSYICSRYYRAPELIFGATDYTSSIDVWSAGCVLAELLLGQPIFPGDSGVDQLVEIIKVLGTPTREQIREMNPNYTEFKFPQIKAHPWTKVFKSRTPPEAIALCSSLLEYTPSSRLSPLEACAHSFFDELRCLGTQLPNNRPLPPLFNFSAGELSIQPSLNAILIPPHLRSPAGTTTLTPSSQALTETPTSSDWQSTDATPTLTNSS
Dual specificity protein kinase CLK3 (Homo sapiens), sequence (P49761 whole entry, looked up): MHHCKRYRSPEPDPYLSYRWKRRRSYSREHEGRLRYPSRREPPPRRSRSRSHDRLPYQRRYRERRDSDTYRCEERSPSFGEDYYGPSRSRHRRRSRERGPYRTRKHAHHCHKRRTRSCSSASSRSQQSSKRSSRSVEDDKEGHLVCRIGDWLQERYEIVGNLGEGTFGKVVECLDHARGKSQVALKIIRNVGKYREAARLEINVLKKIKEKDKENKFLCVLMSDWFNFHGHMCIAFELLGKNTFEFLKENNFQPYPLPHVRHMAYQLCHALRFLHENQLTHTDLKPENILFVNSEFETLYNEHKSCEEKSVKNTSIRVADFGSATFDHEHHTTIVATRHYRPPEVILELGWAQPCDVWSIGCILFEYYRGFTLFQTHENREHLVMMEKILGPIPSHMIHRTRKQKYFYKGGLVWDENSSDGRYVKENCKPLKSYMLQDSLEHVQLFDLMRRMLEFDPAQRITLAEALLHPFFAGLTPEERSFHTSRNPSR
Mitogen-activated protein kinase 3 (Homo sapiens), sequence (P27361 whole entry): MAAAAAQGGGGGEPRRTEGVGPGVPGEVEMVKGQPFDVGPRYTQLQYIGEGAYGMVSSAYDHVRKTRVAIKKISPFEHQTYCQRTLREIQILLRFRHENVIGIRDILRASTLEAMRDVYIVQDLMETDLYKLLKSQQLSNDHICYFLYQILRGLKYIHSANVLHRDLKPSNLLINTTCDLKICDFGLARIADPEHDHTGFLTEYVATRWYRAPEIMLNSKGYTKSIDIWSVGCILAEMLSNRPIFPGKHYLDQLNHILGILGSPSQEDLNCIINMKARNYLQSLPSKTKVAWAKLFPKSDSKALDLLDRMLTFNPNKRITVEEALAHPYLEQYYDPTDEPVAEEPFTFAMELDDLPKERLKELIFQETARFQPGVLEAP
Glycogen synthase kinase-3 beta (Homo sapiens), sequence (P49841 whole entry, looked up): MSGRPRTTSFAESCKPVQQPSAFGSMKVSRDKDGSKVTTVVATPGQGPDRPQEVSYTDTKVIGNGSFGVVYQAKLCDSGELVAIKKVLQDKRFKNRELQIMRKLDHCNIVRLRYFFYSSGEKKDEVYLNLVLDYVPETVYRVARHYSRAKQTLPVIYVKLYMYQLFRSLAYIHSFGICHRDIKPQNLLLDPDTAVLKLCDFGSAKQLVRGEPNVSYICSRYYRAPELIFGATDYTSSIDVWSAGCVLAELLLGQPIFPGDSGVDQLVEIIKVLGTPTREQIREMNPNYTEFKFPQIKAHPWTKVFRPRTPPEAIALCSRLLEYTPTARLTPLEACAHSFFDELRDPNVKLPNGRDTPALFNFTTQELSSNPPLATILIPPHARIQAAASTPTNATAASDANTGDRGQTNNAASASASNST
Homeodomain-interacting protein kinase 1 (Homo sapiens), sequence (Q86Z02 whole entry, looked up): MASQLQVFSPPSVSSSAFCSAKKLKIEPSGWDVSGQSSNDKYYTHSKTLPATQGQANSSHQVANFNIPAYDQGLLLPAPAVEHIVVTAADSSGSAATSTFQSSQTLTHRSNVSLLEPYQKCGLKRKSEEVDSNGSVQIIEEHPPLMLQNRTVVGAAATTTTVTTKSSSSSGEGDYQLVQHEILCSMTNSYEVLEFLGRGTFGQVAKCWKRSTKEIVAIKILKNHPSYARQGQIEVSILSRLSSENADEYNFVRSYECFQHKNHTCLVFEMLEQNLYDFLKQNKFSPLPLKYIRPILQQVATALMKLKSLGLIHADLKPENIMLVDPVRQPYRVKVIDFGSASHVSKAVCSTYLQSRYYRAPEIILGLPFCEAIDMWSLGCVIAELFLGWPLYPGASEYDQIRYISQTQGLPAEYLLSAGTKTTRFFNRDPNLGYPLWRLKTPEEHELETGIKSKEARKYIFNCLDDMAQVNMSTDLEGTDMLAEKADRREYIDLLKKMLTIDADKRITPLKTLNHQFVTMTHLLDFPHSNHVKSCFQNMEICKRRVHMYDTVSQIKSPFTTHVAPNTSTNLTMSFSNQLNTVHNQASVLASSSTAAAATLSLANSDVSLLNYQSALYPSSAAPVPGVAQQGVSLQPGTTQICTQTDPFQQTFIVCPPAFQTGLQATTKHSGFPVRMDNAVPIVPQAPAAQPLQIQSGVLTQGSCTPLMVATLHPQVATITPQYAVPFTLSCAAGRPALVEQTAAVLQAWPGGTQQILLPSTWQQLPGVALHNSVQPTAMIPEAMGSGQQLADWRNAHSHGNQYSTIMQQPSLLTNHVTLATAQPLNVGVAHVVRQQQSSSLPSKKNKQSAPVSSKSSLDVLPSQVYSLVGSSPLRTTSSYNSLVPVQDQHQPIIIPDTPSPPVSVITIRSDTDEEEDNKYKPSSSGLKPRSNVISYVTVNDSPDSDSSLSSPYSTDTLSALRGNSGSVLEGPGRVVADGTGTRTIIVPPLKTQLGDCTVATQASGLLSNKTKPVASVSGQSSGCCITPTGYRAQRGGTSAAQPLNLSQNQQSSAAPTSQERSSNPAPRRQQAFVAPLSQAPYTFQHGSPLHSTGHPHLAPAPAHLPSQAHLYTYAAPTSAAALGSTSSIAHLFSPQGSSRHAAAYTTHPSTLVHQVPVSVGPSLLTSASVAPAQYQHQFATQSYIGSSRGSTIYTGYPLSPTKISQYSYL
Dual specificity tyrosine-phosphorylation-regulated kinase 1B (Homo sapiens), sequence (Q9Y463 whole entry, looked up): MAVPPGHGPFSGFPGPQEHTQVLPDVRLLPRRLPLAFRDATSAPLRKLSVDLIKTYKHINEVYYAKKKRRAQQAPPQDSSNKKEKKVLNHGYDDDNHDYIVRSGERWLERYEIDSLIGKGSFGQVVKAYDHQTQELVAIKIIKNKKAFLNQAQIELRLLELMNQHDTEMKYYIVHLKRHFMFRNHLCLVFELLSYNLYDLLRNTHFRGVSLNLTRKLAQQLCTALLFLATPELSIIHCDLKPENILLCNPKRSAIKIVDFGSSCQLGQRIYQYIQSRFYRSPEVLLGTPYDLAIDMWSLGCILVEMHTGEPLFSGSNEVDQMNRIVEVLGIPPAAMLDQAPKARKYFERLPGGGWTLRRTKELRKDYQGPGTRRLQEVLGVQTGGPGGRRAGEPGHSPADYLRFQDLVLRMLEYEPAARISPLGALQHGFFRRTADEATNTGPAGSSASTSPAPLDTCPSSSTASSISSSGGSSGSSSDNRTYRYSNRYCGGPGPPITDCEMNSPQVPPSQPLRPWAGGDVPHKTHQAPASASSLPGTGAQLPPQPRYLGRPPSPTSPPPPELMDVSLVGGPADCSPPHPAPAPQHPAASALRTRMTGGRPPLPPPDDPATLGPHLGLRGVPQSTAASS
Mitogen-activated protein kinase 1 (Homo sapiens), sequence (P28482 whole entry): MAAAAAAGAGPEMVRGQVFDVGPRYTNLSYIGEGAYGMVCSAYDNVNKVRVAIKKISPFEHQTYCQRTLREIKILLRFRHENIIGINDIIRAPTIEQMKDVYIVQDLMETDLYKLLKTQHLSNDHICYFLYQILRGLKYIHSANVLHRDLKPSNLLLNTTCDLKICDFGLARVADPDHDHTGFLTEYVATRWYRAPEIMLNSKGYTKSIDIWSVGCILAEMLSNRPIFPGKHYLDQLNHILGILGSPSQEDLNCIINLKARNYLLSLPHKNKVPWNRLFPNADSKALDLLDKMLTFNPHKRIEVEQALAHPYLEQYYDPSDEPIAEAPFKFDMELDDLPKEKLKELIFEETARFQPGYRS

In the case of `COc1ccc(-c2cc(-c3c[nH]nc3-c3ccccn3)ccn2)cc1`, the inhibition was 1.7% in experiment [1]; 2.83% in [2]; 6.71% in experiment [3]; -0.15% in experiment [4]; 2.54% in experiment [5]; 4.14% in experiment [6]. Further, the inhibition in experiment [7] amounted to 3.1%; in experiment [8], 3.67%; in experiment [9], 5.27%; in [10], 3.56%; in [11], 6.22%; in experiment [12], 4.42%. For the same molecule, the inhibition was 4.88% in [13]; 2.68% in [14]; -2.34% in [15]; 4.47% in experiment [16]; 9.74% in experiment [17]; 4.07% in experiment [18]. The inhibition turned out to be 5.26% in experiment [19] and 3.56% in experiment [20].

Regarding `CCn1cc(-c2ccnc3[nH]ccc23)c(-c2cccc(NC(=O)Nc3ccc(OCc4ccccc4)cc3)c2)n1`, the inhibition was -1.48% in [1]; -3.22% in experiment [2]; -2.65% in [3]; -1.6% in [4]; -0.5% in experiment [5]; -0.82% in experiment [6]. Also, the inhibition in experiment [7] was -4.73%; in experiment [8], 2.29%; in experiment [9], 3.64%; in experiment [10] it was 1.77%; in [11], 3.94%; in [12], -3.5%. Moreover, the inhibition is -1.09% in [13]; -1.8% in experiment [14]; -0.81% in experiment [15]; 0.84% in [16]; 1.92% in experiment [17]; 1.51% in [18]. Also, the inhibition was determined as 0.25% in experiment [19] and 1.98% in [20].

For `COc1cc(Nc2nccc(Nc3ccc4c(C)n[nH]c4c3)n2)cc(OC)c1OC`, the inhibition in experiment [1] was found to be 6.44%; in experiment [2] it was 0.88%; in experiment [3], 7.54%; in experiment [4], 2.83%; in [5], 5.43%; in experiment [6], 1.95%. Further, the inhibition is 4.25% in experiment [7]; 2.79% in experiment [8]; 17.3% in experiment [9]; 2.73% in experiment [10]; 16.1% in [11]; -0.29% in experiment [12]. Further, the inhibition was determined as 1.88% in experiment [13]; 1.59% in experiment [14]; 3.91% in experiment [15]; 2.22% in experiment [16]; 13.6% in experiment [17]; 0.66% in experiment [18]. Also, the figures for the inhibition in [19] and in [20] were 3.16% and 1.57%, respectively.

Consider `Cc1ccc(O)cc1Nc1ccnc2cc(-c3ccccn3)ccc12`, for which the inhibition in [1] turned out to be 2.88%; in [2], 2.56%; in [3] it was 4.96%; in experiment [4] it was 0.53%; in experiment [5] it was 1.85%; in experiment [6] it was 3.35%. The inhibition is 5.79% in experiment [7]; 2.73% in experiment [8]; 6.51% in [9]; 1.23% in [10]; 5.65% in [11]; 1.24% in experiment [12]. Further, the inhibition in [13] was 5.57%; in experiment [14], 1.19%; in experiment [15] it was 0.77%; in [16] it was 2.32%; in experiment [17], 11.5%; in [18], -0.57%. The inhibition in [19] came out at 4.7%; in experiment [20], 1.59%.

With `Nc1nc(-c2cccc(Cl)c2)c(-c2ccc3ncccc3n2)s1`, the inhibition in [1] was 3.8%; in experiment [2], 6.62%; in experiment [3] it was 31.8%; in [4] it was -0.12%; in experiment [5], 12.7%; in experiment [6], 3.16%. Besides, the inhibition stood at 5.31% in experiment [7]; 3.74% in experiment [8]; 11.2% in experiment [9]; 2.21% in experiment [10]; 7.52% in experiment [11]; 2.34% in experiment [12]. Moreover, the inhibition worked out at 6.93% in [13]; 2.76% in experiment [14]; 13.9% in experiment [15]; 5.19% in [16]; 13.9% in experiment [17]; 6.28% in experiment [18]. For the same molecule, the inhibition in experiment [19] stood at 6.55%; in experiment [20], 5.26%.

Consider `O=S(=O)(CCNCc1ccc(-c2ccc3ncnc(Nc4ccc(OCc5cccc(F)c5)c(Cl)c4)c3c2)o1)c1ccccc1`, for which the inhibition in [1] was -0.68%; in experiment [2], 3.49%; in experiment [3], 5.29%; in experiment [4] it was -0.71%; in experiment [5], 0.19%; in experiment [6] it was 3.86%. The inhibition in experiment [7] came out at 2.88%; in experiment [8] it was 3.49%; in experiment [9], 4.1%; in [10], 2.66%; in [11], 2.57%; in experiment [12], 0.47%. Also, the inhibition was found to be 4.11% in experiment [13]; 3.74% in experiment [14]; 5.4% in experiment [15]; 5.87% in [16]; 5.2% in experiment [17]; 7.56% in experiment [18]. Further, the inhibition amounted to 8.99% in experiment [19] and 6.61% in experiment [20].
